Assay outcomes from PubChem BioAssay.
HP1b chromo inh – blocks HP1-beta chromodomain binding to methylated histone tails; actives 0.56% (n = 390,000); AlphaScreen HP1-beta / biotin-H3K9me3 peptide binding; Potency, µM (top dose mostly 114 µM), for the others: top-dose activity change, negative = inhibition, most hits filed as inhibitors; AID 540317; P83916; further: nearly all actives have a fitted effect of over 70% in size
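Compound inhibition of the preformed complex between 50 nM HP1-beta and 50 nM biotinylated H3K9me3 peptide was read by AlphaScreen. Buffer was PBS pH 7.4 with 0.01% Tween-20. Incubations ran 30 min at room temperature, with 10 ug/mL donor/acceptor beads.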
G9a inh – inhibitors of human histone lysine methyltransferase G9a. Potency, µM (titrated, usually from 102 µM), without a hit: top-dose activity, negative = inhibition, usual class: inhibitors. G9a H3K9 monomethylation, AlphaScreen, 2 h. AID 504332. actives 8.8% (n = 350,000); further: on the % scale 0 is the no-effect control and ±100 the full control effect; nearly all actives have a fitted effect of over 75% in size
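AlphaScreen detection with an anti-monomethyl H3K9 antibody quantified product after a 2 h room-temperature reaction containing 500 nM biotinylated H3K9 peptide, 20 µM SAM and 20 nM enzyme, which had been preincubated 15 min with compound.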
Sfp inh – Sfp phosphopantetheinyl transferase inhibition | Biochemical Sfp PPTase activity, qHTS | actives 3.5% (n = 310,000) | Potency, µM, inactives show largest response in the series, negative = inhibition, actives largely listed as inhibitors | Q9F4F7;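 further: the enzyme is Sfp with the accession as filed and its product quenches rhodamine fluorescence; 0% = enzyme reaction without inhibitor and -100% = no enzyme wells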
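Reaction rates are the 30-min fluorescence difference (ex 525, em 598 nm) in wells containing 15 nM Sfp, 5 uM rhodamine-CoA and 12.5 uM BHQ-2-YbbR at pH 7.6 with 10 mM MgCl2.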
JMJD2A Tudor inh – inhibitors of human JMJD2A Tudor domain; O75164; AlphaScreen JMJD2A-Tudor / H3K4me3 peptide binding; Potency, µM (highest dose often 114 µM), for the others: top-dose activity change, negative = inhibition, most hits filed as inhibitors; actives 4.4% (n = 390,000); further: on the % scale 0 is the no-effect control and ±100 the full control effect; nearly all actives have a fitted effect of over 50% in size
ALOX12 inh – ALOX12 (human) lipoxygenase inhibition. purified 12hLO, xylenol orange hydroperoxide absorbance. Potency, µM (highest dose often 108 µM), for inactives: at the top dose activity change, negative = inhibition, most hits filed as inhibitors. actives 1.1% (n = 580,000). AID 1671190; further: on the % scale 0 is the no-effect control and ±100 the full control effect
Target sequence (P18054 whole entry, looked up): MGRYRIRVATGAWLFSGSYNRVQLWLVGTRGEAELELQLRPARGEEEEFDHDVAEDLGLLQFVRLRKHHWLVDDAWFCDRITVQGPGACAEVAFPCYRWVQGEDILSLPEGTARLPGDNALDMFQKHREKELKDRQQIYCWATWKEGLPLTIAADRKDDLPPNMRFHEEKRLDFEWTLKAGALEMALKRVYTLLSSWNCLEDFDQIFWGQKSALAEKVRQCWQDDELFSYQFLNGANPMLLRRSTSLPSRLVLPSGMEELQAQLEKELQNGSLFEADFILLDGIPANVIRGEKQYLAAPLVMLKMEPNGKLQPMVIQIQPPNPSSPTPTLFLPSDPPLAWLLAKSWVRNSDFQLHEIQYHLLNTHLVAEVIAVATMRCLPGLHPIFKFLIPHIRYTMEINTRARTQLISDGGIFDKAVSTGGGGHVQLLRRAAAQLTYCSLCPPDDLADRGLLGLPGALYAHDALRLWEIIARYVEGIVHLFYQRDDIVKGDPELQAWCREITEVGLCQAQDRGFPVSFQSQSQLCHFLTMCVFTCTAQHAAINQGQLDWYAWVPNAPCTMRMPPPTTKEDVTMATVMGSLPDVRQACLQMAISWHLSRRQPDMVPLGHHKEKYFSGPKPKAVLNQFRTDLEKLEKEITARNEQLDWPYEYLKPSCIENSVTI
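Purified human 12hLO (150 nM final) in 25 mM Hepes, 0.01% Triton X-100, pH 7.0 was preincubated 15 min at room temperature with compound. Then 40 uM arachidonic acid was added, 30 min. Hydroperoxide was read by Fe-XO absorbance ratio 573/405 nm.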
BAZ2B inh – blocks human BAZ2B; Q9UIF8; AlphaScreen BAZ2B-H3K14Ac peptide displacement; Potency, µM (highest dose often 114 µM), for inactives: at the highest dose activity change, negative = inhibition, actives largely listed as inhibitors; actives 4.4% (n = 360,000); AID 504333; further: on the % scale 0 is the no-effect control and ±100 the full control effect; nearly all actives have a fitted effect of over 60% in size
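AlphaScreen luminescence quantifies BAZ2B engagement of H3K14Ac peptide; the protein and biotinylated peptide are both at 50 nM final, buffer PBS pH 7.4 with 0.01% Tween-20, all steps at room temperature.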
Active calls of the source: *; [ ] = dose if it differs, or a comment. Sampled rows, rich in hits. Any-hit rate of the full collection: about 8.7%. The call rests on the fitted dose curve; in most records, active means well fitted curve in the direction sought with a large enough effect; inconclusive means small, poorly fitted or top-dose-only effect, or another doubt; inactive means no such curve, though single readings can be large; an effect the other way counts as inactive or inconclusive. Potency means the concentration at half of the fitted maximal effect.

For CN(C)C1C(=O)C(C(N)=O)C(=O)C2(O)C(=O)C3C(=O)c4c(O)ccc(Cl)c4C(O)C3CC12 (stereo unspecified) the results were G9a inh 16µM* and Sfp inh -9%.
Screening CCN(CC)Cc1c(O)ccc2occ(C(=O)c3ccccc3)c12 returned HP1b chromo inh 48%, G9a inh -8%, Sfp inh 9%, JMJD2A Tudor inh -14%, ALOX12 inh inconclusive and BAZ2B inh -25%.
CCc1nnc(NC(=O)C2CCN(C(=O)c3ccco3)CC2)s1 was read as HP1b chromo inh -3%, G9a inh inconclusive, Sfp inh 5%, JMJD2A Tudor inh -13%, ALOX12 inh -6% and BAZ2B inh -11%.
Screening CCCCOC(=O)CSc1nc2c(c(=O)[nH]c(=O)n2C)n1C/C=C(\C)Cl returned HP1b chromo inh -9%, G9a inh 16µM*, Sfp inh -3%, JMJD2A Tudor inh 0%, ALOX12 inh inconclusive and BAZ2B inh 8%.
Screening Cc1ccc2c(c1)sc[n+]2Cc1ccccc1 returned HP1b chromo inh 21%, G9a inh inconclusive, Sfp inh 25µM*, JMJD2A Tudor inh 28µM*, ALOX12 inh inconclusive and BAZ2B inh 71µM*.
For CCCC(=O)Nc1ccc(C(=O)Nc2cc(C)cc(C)c2)cc1 the results were ALOX12 inh 9%.
For CCN(CC)c1ccc(NC(=O)Cn2cc3c(n2)CCC(C)C3)c(C)c1 (stereo unspecified) the results were HP1b chromo inh inconclusive, G9a inh 4.5µM*, Sfp inh -26%, JMJD2A Tudor inh inconclusive, ALOX12 inh 269% and BAZ2B inh inconclusive.
Screening Cc1ccc(NC(=S)NNC(=O)c2ccc(N3CCOCC3)c([N+](=O)[O-])c2)cc1Cl returned HP1b chromo inh inconclusive, G9a inh 22µM*, Sfp inh 3%, JMJD2A Tudor inh 25µM*, ALOX12 inh inconclusive and BAZ2B inh inconclusive.
`C=CCOc1c(Br)cc(CNc2ccc3[nH]c(=O)[nH]c3c2)cc1OCC` gave HP1b chromo inh 1%, Sfp inh 7%, JMJD2A Tudor inh -23%, ALOX12 inh 13% and BAZ2B inh -19%.
For CC(C)CCC(C(=O)NC(C)c1ccccc1)C(=O)NC(C)c1ccccc1 (stereo unspecified) the results were HP1b chromo inh -19%, G9a inh -9%, Sfp inh 15%, JMJD2A Tudor inh 22µM*, ALOX12 inh 0% and BAZ2B inh inconclusive.
Screening COc1cccc(-c2nc(N3CC(C)CC(C)C3)c3ccccc3n2)c1O (stereo unspecified) returned HP1b chromo inh inconclusive, G9a inh 35µM*, Sfp inh inconclusive, JMJD2A Tudor inh inconclusive, ALOX12 inh -1% and BAZ2B inh inconclusive.
Screening Cc1cccn2c(Nc3ccccc3)c(-c3ccc(N4CCOCC4)cc3)nc12 returned HP1b chromo inh 67%, G9a inh -27%[59 µM], JMJD2A Tudor inh -5%, ALOX12 inh inconclusive and BAZ2B inh 19%.
`Cc1ccc2cc(NC(=O)c3ccc(C(C)(C)C)cc3)ccc2n1` gave HP1b chromo inh 25%, G9a inh 17%, Sfp inh 79µM*, JMJD2A Tudor inh -24%, ALOX12 inh 1% and BAZ2B inh -18%.
Screening O=C(CSc1ncnc2c1oc1ccccc12)NCc1ccco1 returned HP1b chromo inh 4%, G9a inh 14µM*, Sfp inh 28µM*, JMJD2A Tudor inh -32%, ALOX12 inh -25% and BAZ2B inh 50µM*.
`CNC(=S)NNC(=O)c1cn(C)nc1C` gave HP1b chromo inh 54%, G9a inh 40µM*, Sfp inh 79µM*, JMJD2A Tudor inh -10%, ALOX12 inh -2% and BAZ2B inh -8%.
For Cc1ccc(-c2nn(-c3ccc(F)cc3)cc2C(=O)N(C)CC(=O)Nc2ccc(N3CCOCC3)cc2)cc1 the results were HP1b chromo inh 10%, G9a inh 40µM*, JMJD2A Tudor inh -6%, ALOX12 inh -8% and BAZ2B inh -5%.
For O=C(COC(=O)c1ccco1)Nc1ccc(N2CCOCC2)cc1 the results were HP1b chromo inh 10%, G9a inh 22µM*, JMJD2A Tudor inh -14%, ALOX12 inh inconclusive and BAZ2B inh 17%.
For CCN(CC)c1ccc(NC(=O)c2ccccn2)cc1S(=O)(=O)Nc1ccccc1OC the results were HP1b chromo inh inconclusive, G9a inh 2.5µM*, JMJD2A Tudor inh 56µM*, ALOX12 inh inconclusive and BAZ2B inh inconclusive.
COCCN1CC(CO)C2(CCN(Cc3cccc(Cl)c3F)CC2)C1 (stereo unspecified) was read as ALOX12 inh 0%.
Cc1cc(NC(=O)Cn2nnc3sc4c(c3c2=O)CCC(C(C)(C)C)C4)no1 (stereo unspecified) was read as HP1b chromo inh -14%, G9a inh -2%, Sfp inh -6%, JMJD2A Tudor inh inconclusive, ALOX12 inh 0% and BAZ2B inh -21%.
For O=C(NC(=S)Nc1cccnc1)c1ccccc1 the results were HP1b chromo inh 3%, G9a inh 79µM*, Sfp inh 79µM*, JMJD2A Tudor inh 11%, ALOX12 inh inconclusive and BAZ2B inh 4%.
`CCOC(=O)c1c(-c2ccc(OC)cc2)csc1NC(=O)CNCc1ccco1` gave HP1b chromo inh -1%, G9a inh -49%, Sfp inh -17%, JMJD2A Tudor inh inconclusive, ALOX12 inh 1% and BAZ2B inh -44%.
Cc1nc(N)sc1N=Nc1ccccc1C(F)(F)F was read as HP1b chromo inh 35µM*, G9a inh 40µM*, Sfp inh 14%, JMJD2A Tudor inh 50µM*, ALOX12 inh 0% and BAZ2B inh 28µM*.
`O=C(CCc1ccccc1)N1CC[C@H]2COC(=O)N2c2cc(F)ccc2C1` gave ALOX12 inh 104%[176 µM].
For Cc1ccc([N+](=O)[O-])cc1S(=O)(=O)NCCc1c(C)[nH]c2ccccc12 the results were HP1b chromo inh -31%, G9a inh inconclusive, Sfp inh -3%, JMJD2A Tudor inh inconclusive, ALOX12 inh -27% and BAZ2B inh 50µM*.
For Cc1ccsc1C(=O)NNC(=S)NC(C)C the results were ALOX12 inh 3%.
For COc1ccc(Nc2nc(C(=O)N3CCc4ccccc4C3)cs2)cc1 the results were HP1b chromo inh inconclusive, Sfp inh -4%, JMJD2A Tudor inh 45µM*, ALOX12 inh -2% and BAZ2B inh inconclusive.
`COc1ccc(/C=C2\CCCc3c2nc2ccccc2c3C(=O)O)cc1OC` gave G9a inh 28µM*, Sfp inh 35µM* and BAZ2B inh -22%.
For Cc1ccc(S(=O)(=O)NC[C@H]2O[C@@H](CO)[C@@H](O)[C@H]2N2CCN(c3cccc(C(F)(F)F)c3)CC2)cc1 the results were ALOX12 inh 16µM*.
`CCCn1c(SCC(=O)Nc2cc(S(=O)(=O)N3CCOCC3)ccc2Cl)n[nH]c1=O` gave HP1b chromo inh 30%, G9a inh inconclusive, Sfp inh inconclusive, JMJD2A Tudor inh -4%, ALOX12 inh 0% and BAZ2B inh -21%.
